Source: PubChem BioAssay (EPA / NIEHS)
Activity calls are given as the source filed them. The calls were made as follows: active = hit-call score of the fitted dose curve at least 0.9, where 1 is the maximum; inactive = score below 0.9.

Experiments:
[1] = APR_HepG2_CellCycleArrest_24hr: Apredica 24-hour HepG2 Assay for Cell Cycle Arrest (AID 2282905); conditions: imaging, actives raise or lower the signal;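 also: cell cycle arrest scored as ratio of 2N to 4N nuclear DNA content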
Method in brief: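 HepG2 cells were exposed to compounds at 0.39–200 uM (ten concentrations, duplicate) in 0.5% v/v DMSO for 24 hr. After formaldehyde fixation and Triton permeabilization, Hoechst 33342-stained nuclei were imaged at 20x; DNA content was quantified, with bidirectional fitting against DMSO.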

[2] = APR_HepG2_NuclearSize_24hr: Apredica 24-hour HepG2 Assay for Nuclear Size (AID 2282907); conditions: high-content imaging, actives raise or lower the signal
Method in brief: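 HepG2 human liver cells were exposed for 24 hr to compounds at 0.39–200 uM (ten concentrations, duplicate) in 0.5% v/v DMSO. They were then formaldehyde-fixed, Triton-permeabilized and Hoechst 33342-stained, and nuclear diameter was imaged at 20x. Bidirectional fits were made against DMSO.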

[3] = APR_HepG2_CellLoss_24hr: Apredica 24-hour HepG2 Assay for Cell Loss (AID 2282908); conditions: high-content imaging;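 as to AC50: fit in both directions so a hit may be cell loss or gain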
Method in brief: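 Compounds were tested at 0.39–200 uM in duplicate with 0.5% v/v DMSO final. Cells were then fixed in 3.7% formaldehyde, Hoechst 33342 nuclei were imaged at 20x by HCS, and cell number was fitted bidirectionally against DMSO.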

[4] = APR_HepG2_MicrotubuleCSK_24hr: Apredica 24-hour HepG2 Assay for Microtubule CSK Stabilty (AID 2282909); conditions: HepG2 microtubule cytoskeleton imaging, actives raise or lower the signal
Method in brief: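 HepG2 cells exposed 24 h to compounds at 0.39–200 uM (duplicate, 0.5% v/v DMSO final), then fixed, permeabilized and immunostained for alpha-tubulin with Hoechst 33342. Cytoskeleton imaged at 20x; bidirectional fit versus DMSO baseline.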

[5] = APR_HepG2_MitoticArrest_24hr: Apredica 24-hour HepG2 Assay for Mitotic Arrest (AID 2282910); conditions: high-content imaging, actives raise or lower the signal
Method in brief: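 HepG2 cells, 24 h exposure at 0.39-200 uM (10 concentrations, duplicate, 0.5% DMSO). Fixed, stained for phospho-histone H3 with Hoechst; imaged by high-content microscopy, bidirectional fit versus DMSO.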

[6] = APR_HepG2_MitoMembPot_24hr: Apredica 24-hour HepG2 Assay for Mitochondrial Membrane Potential (AID 2282911); conditions: imaging, actives raise or lower the signal
Method in brief: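 Cells are dosed for 24 hr across 0.39 to 200 uM with solvent held at 0.5% DMSO. They are then stained with 250 nM MitoTracker Red CMXRos for 30 min, fixed in 3.7% formaldehyde and imaged.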

[7] = APR_HepG2_MitoMass_24hr: Apredica 24-hour HepG2 Assay for Mitochondrial Mass (AID 2282912); conditions: high-content imaging, actives raise or lower the signal
Method in brief: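 Human HepG2 liver cells were exposed for 24 hr to compounds at 0.39–200 uM (duplicates, 0.5% v/v DMSO final). They were stained live with 250 nM MitoTracker Red CMXRos for 30 min, fixed in 3.7% formaldehyde, and imaged by HCS fluorescence; signals were fitted bidirectionally against DMSO.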

[8] = APR_HepG2_CellCycleArrest_72hr: Apredica 72-hour HepG2 Assay for Cell Cycle Arrest (AID 2282914); conditions: high-content imaging, actives raise or lower the signal
Method in brief: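 Read-out is Hoechst-stained nuclear DNA content measured by automated fluorescence imaging (20x, six images per well), fitted in both directions relative to DMSO. Human HepG2 liver cells received 0.39–200 uM compound for 72 hr at 0.5% v/v DMSO.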

[9] = APR_HepG2_p53Act_24hr: Apredica 24-hour HepG2 Assay for p53 Activation (AID 2282913); conditions: high-content imaging, actives raise or lower the signal;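 also: p53 protein immunofluorescence averaged per cell in HepG2 with Hoechst nuclei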
Method in brief: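 Human HepG2 liver cells; 24 hr cpd treatment, 0.39–200 uM, 0.5% DMSO final. Fixed in 3.7% formaldehyde, permeabilized with 0.5% Triton X-100, stained with anti-p53/Cy5 plus Hoechst 33342. Six images per well at 20x; gain or loss vs DMSO.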

What does the source list for CC(=O)CC(C)(C)O?
AC50 [1]: 0.0392 µM (active); outcome [2]: inactive; AC50 [3]: 19.8 µM (active); AC50 [4]: 0.0415 µM (active); AC50 [5]: 0.0402 µM (active); outcome [6]: inactive; AC50 [7]: 8.56 µM (active); AC50 [8]: 32.1 µM (active)

Which outcome [1] does the source give for CCC(=C(c1ccc(O)cc1)c1ccc(OCCN(C)C)cc1)c1ccccc1 here?
The outcome was “inactive”.

What about the outcome [2] of the same molecule?
Its outcome is “inactive”.

What about the outcome [3] of the same molecule?
The outcome was “inactive”.

What about the outcome [4] of the same molecule?
The outcome was “inactive”.

What about the outcome [5] of the same molecule?
Its outcome is “inactive”.

And the outcome [6]?
Its outcome is “inactive”.

And the outcome [7]?
Its outcome is “inactive”.

And the outcome [8]?
Its outcome is “inactive”.

For COC(=O)CCCCC(=O)OC, which outcome [1] is on record?
Its outcome is “inactive”.

What about the outcome [2] of the same molecule?
Its outcome is “inactive”.

And the outcome [3]?
The outcome was “inactive”.

What about the outcome [4] of the same molecule?
The outcome was “inactive”.

What about the outcome [5] of the same molecule?
Its outcome is “inactive”.

And the outcome [6]?
The outcome was “inactive”.

What about the outcome [7] of the same molecule?
Its outcome is “inactive”.

And the outcome [9]?
The outcome was “inactive”.

What about the outcome [8] of the same molecule?
Its outcome is “inactive”.

Which results are given for CCC(C)(C)C1CCC(O)CC1 (stereo not drawn)?
outcome [1]: inactive; outcome [2]: inactive; AC50 [3]: 99.8 µM (active); outcome [4]: inactive; outcome [5]: inactive; outcome [6]: inactive; outcome [7]: inactive; outcome [8]: inactive

With CCc1ccc(CCOc2ccc(CC3SC(=O)NC3=O)cc2)nc1 (stereo not drawn) as the molecule, how does the AC50 [1] read?
The AC50 was 30.6 µM (active).

What about the outcome [2] of the same molecule?
Its outcome is “inactive”.

What about the AC50 [3] of the same molecule?
Its AC50 is 110 µM (active).

What about the outcome [4] of the same molecule?
The outcome was “inactive”.

What about the outcome [5] of the same molecule?
The outcome was “inactive”.

What about the outcome [6] of the same molecule?
The outcome was “inactive”.

And the outcome [7]?
The outcome was “inactive”.

What about the outcome [9] of the same molecule?
The outcome was “inactive”.

And the AC50 [8]?
Its AC50 is 94.4 µM (active).

Which outcome [1] does the source give for O=C(OCCOCCOC(=O)c1ccccc1)c1ccccc1 here?
Its outcome is “inactive”.

And the outcome [2]?
Its outcome is “inactive”.

What about the outcome [3] of the same molecule?
The outcome was “inactive”.

And the outcome [4]?
The outcome was “inactive”.

And the outcome [5]?
The outcome was “inactive”.

What about the outcome [6] of the same molecule?
Its outcome is “inactive”.

And the outcome [7]?
Its outcome is “inactive”.

What about the outcome [8] of the same molecule?
The outcome was “inactive”.

Which outcome [1] does the source give for Cc1oc(-c2ccccc2)nc1CCOc1ccc(C[C@H](Nc2ccccc2C(=O)c2ccccc2)C(=O)O)cc1 here?
Its outcome is “inactive”.

And the outcome [2]?
The outcome was “inactive”.

And the AC50 [3]?
The AC50 was 84.9 µM (active).

And the outcome [4]?
The outcome was “inactive”.

And the AC50 [5]?
The AC50 was 84.9 µM (active).

And the AC50 [6]?
The AC50 was 109 µM (active).

And the outcome [7]?
The outcome was “inactive”.

And the AC50 [8]?
The AC50 was 82.7 µM (active).

What does the source list for CCCCCCCCCCCCc1ccccc1S(=O)(=O)O?
outcome [1]: inactive; outcome [2]: inactive; AC50 [3]: 116 µM (active); outcome [4]: inactive; AC50 [5]: 106 µM (active); outcome [6]: inactive; outcome [7]: inactive; outcome [8]: inactive

For CCCCC[C@H](O)CC(=O)CCc1ccc(O)c(OC)c1, which outcome [1] is on record?
The outcome was “inactive”.

What about the outcome [2] of the same molecule?
The outcome was “inactive”.

What about the outcome [3] of the same molecule?
The outcome was “inactive”.

And the outcome [4]?
The outcome was “inactive”.

And the outcome [5]?
The outcome was “inactive”.

What about the outcome [6] of the same molecule?
Its outcome is “inactive”.

And the outcome [7]?
The outcome was “inactive”.

What about the outcome [8] of the same molecule?
The outcome was “inactive”.

Which outcome [1] does the source give for N#C[C@@H]1CC(F)(F)CN1C(=O)CNC1CC2CCC(C1)N2c1ncccn1 (stereo partly drawn) here?
Its outcome is “inactive”.

And the outcome [2]?
Its outcome is “inactive”.

What about the outcome [3] of the same molecule?
The outcome was “inactive”.

What about the outcome [4] of the same molecule?
The outcome was “inactive”.

What about the outcome [5] of the same molecule?
Its outcome is “inactive”.

What about the outcome [6] of the same molecule?
Its outcome is “inactive”.

What about the outcome [7] of the same molecule?
Its outcome is “inactive”.

And the outcome [8]?
The outcome was “inactive”.

Which results are given for Oc1cccc(O)c1?
outcome [1]: inactive; outcome [2]: inactive; outcome [3]: inactive; outcome [4]: inactive; outcome [5]: inactive; outcome [6]: inactive; outcome [7]: inactive; outcome [9]: inactive; outcome [8]: inactive

With CC(=O)NC1(c2cccc(F)c2)CCN(CC[C@@]2(c3ccc(Cl)c(Cl)c3)CN(c3ccccc3)C(=O)CO2)CC1 as the molecule, how does the AC50 [1] read?
Its AC50 is 26.3 µM (active).

And the outcome [2]?
Its outcome is “inactive”.

And the AC50 [3]?
Its AC50 is 36.3 µM (active).

What about the AC50 [4] of the same molecule?
Its AC50 is 146 µM (active).

And the AC50 [5]?
The AC50 was 31.6 µM (active).

And the AC50 [6]?
Its AC50 is 90.2 µM (active).

And the AC50 [7]?
Its AC50 is 151 µM (active).

What about the AC50 [8] of the same molecule?
Its AC50 is 18.7 µM (active).

Which results are given for CCCCCCC(=O)O?
outcome [1]: inactive; outcome [2]: inactive; outcome [3]: inactive; outcome [4]: inactive; outcome [5]: inactive; outcome [6]: inactive; outcome [7]: inactive; outcome [8]: inactive

For CCCCCCCCC(=O)O, which outcome [1] is on record?
Its outcome is “inactive”.

What about the outcome [2] of the same molecule?
Its outcome is “inactive”.

And the outcome [3]?
Its outcome is “inactive”.

And the outcome [4]?
Its outcome is “inactive”.

What about the outcome [5] of the same molecule?
Its outcome is “inactive”.

What about the outcome [6] of the same molecule?
Its outcome is “inactive”.

What about the outcome [7] of the same molecule?
The outcome was “inactive”.

And the outcome [8]?
Its outcome is “inactive”.

Which outcome [1] does the source give for CC1=C(/C=C/C(C)=C/C=C/C(C)=C/C(=O)O)C(C)(C)CCC1 here?
Its outcome is “inactive”.

What about the AC50 [2] of the same molecule?
Its AC50 is 114 µM (active).

And the AC50 [3]?
Its AC50 is 103 µM (active).

What about the outcome [4] of the same molecule?
Its outcome is “inactive”.

And the AC50 [5]?
The AC50 was 109 µM (active).

And the AC50 [6]?
Its AC50 is 83.2 µM (active).

What about the AC50 [7] of the same molecule?
The AC50 was 92.6 µM (active).

And the outcome [8]?
Its outcome is “inactive”.

Which outcome [1] does the source give for COc1cc(CCC(=O)CC(=O)CCc2ccc(O)c(OC)c2)ccc1O here?
Its outcome is “inactive”.

And the outcome [2]?
The outcome was “inactive”.

What about the outcome [3] of the same molecule?
Its outcome is “inactive”.

What about the outcome [4] of the same molecule?
The outcome was “inactive”.

And the outcome [5]?
The outcome was “inactive”.

And the outcome [6]?
The outcome was “inactive”.

What about the outcome [7] of the same molecule?
Its outcome is “inactive”.

What about the outcome [9] of the same molecule?
The outcome was “inactive”.

And the outcome [8]?
The outcome was “inactive”.

With CN1CCC[C@H]1c1cccnc1 as the molecule, how does the outcome [1] read?
Its outcome is “inactive”.

What about the outcome [2] of the same molecule?
The outcome was “inactive”.

And the outcome [3]?
Its outcome is “inactive”.

What about the outcome [4] of the same molecule?
Its outcome is “inactive”.

And the outcome [5]?
The outcome was “inactive”.

What about the outcome [6] of the same molecule?
Its outcome is “inactive”.

What about the outcome [7] of the same molecule?
The outcome was “inactive”.

What about the outcome [8] of the same molecule?
The outcome was “inactive”.

With Cc1cc(C)c(O)c(C)c1 as the molecule, how does the outcome [1] read?
The outcome was “inactive”.

And the outcome [2]?
Its outcome is “inactive”.

What about the outcome [3] of the same molecule?
The outcome was “inactive”.

And the outcome [4]?
Its outcome is “inactive”.

What about the outcome [5] of the same molecule?
Its outcome is “inactive”.

And the outcome [6]?
The outcome was “inactive”.

What about the outcome [7] of the same molecule?
The outcome was “inactive”.

And the outcome [8]?
The outcome was “inactive”.
